# Source: PubChem BioAssay (NCATS)
# Values joined by “and” are separate entries in the source; they are usually repeats but may differ in a detail not shown here. Equal entries are not always repeated. Results filed as inconclusive are left out. A call without a number means that no potency is given here. Active and inactive are the calls of the source. Unless noted, calls follow the shape of the dose curve; as a rule, active = well fitted curve in the direction sought with a large enough effect; inconclusive = small, poorly fitted or top-dose-only effect, or another doubt; inactive = no such curve, though single readings can be large; an effect the other way counts as inactive or inconclusive.
# How the values were obtained:
# [1] = qHTS assay to identify small molecule inhibitors of chordoma cells - UCH-1 (AID 1259355); also: nearly all actives have a fitted effect of over 55% in size
# Procedure, shortened: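 Seed 800 cells per well; incubate overnight at 37 C, 5% CO2. Add test compounds (15 concentrations), then the auranofin–topoisomerase-agent combination. Incubate 48hr, add CellTiter-Glo, wait 30min, read luminescence.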
# [2] = P-glycoprotein substrates identified in KB-8-5-11 adenocarcinoma cell line, qHTS therapeutic library screen (AID 1346987); settings: outcome: dose series up to 44.5 µM unless noted; also: nearly all actives have a fitted effect of over 65% in size
# Procedure, shortened: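 P-gp-mediated resistance screen: KB-8-5-11 cells treated 72 h with compounds in dose-response. CellTiter-Glo viability.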
# [3] = qHTS Assay for Identifying Gametocytocidal Compounds (AID 743244);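 also: actives lower the fluorescent signal which means gametocytes are killed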; settings: P. falciparum 3D7 stage III-V gametocytes, alamarBlue, 72 h; max response: stronger effect = lower value
# Procedure, shortened: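 Fluorescence at Ex 525/Em 598 nm, recorded 24 h after alamarBlue addition, reports residual metabolic activity of 3D7 gametocytes (stages III–V) following 72 h compound exposure at 37 °C, 5% CO2.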
# [4] = qHTS assay for cell viability of the p53RE-bla HCT-116 cell line (AID 743292); also: nearly all actives have a fitted effect of over 55% in size
# Procedure, shortened: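 ATP-based luminescent viability (CellTiter-Glo, 30 min RT) after 16 h compound treatment at 37 C of p53RE-bla HCT-116 cells, seeded at 4,000 cells/well and rested 5 h before dosing.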
# [5] = NS1 protein of Zika virus - qHTS assay to identify small molecule inhibitors in human HEK 293 cells (AID 1347053); also: nearly all actives have a fitted effect of over 55% in size
# Procedure, shortened: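 HEK 293 cells, seeded 20 h at 37 C, were pretreated with compound 1 h, then infected with ZIKV MR766 (MOI = 0.5) for 24 h. NS1 was read by TR-FRET with two anti-NS1 antibodies, normalized to uninfected and infected wells.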
# [6] = qHTS assay for cell viability of HEK293 cells (AID 743288); settings: ATP luminescence (CellTiter-Glo), 18 h; max response: stronger effect = lower value; also: nearly all actives have a fitted effect of over 50% in size
# Procedure, shortened: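 Parental HEK293 cells were seeded at 2,000 cells/well, rested at least 5 h at 37 C, then exposed to compounds in DMSO for 18 h at 37 C. Viability was read as ATP-dependent luciferase luminescence after 30 min at room temperature.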
# [7] = qHTS profiling for inhibitors of Plasmodium falciparum (3D7) proliferation (AID 743322);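 also: infected erythrocytes exposed to compound for 72 h before lysis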; settings: P. falciparum 3D7 proliferation; at 28.7 µM (top of the series) unless noted
# Procedure, shortened: (§1)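 Erythrocytes infected with P. falciparum (0.3% parasitemia, 2.5% hematocrit) incubated with compounds 72 h at 37 C, 5% CO2. Lysis with saponin/Triton buffer containing SYBR Green I, overnight at room temperature in the dark; DNA fluorescence (485/535 nm) normalised to 0.29 uM artemisinin and DMSO.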
# [8] = qHTS profiling for inhibitors of Plasmodium falciparum (DD2) proliferation (AID 743323; call rule not given here); settings: lower = more inhibition; at 28.7 µM (top of the series) unless noted
# Procedure, shortened: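 SYBR Green fluorescence (ex 485, em 535 nm) of lysed cultures gives parasite DNA content; wells normalized to artemisinin (0.29 uM) and DMSO controls. Infected red cells: 0.3% parasitemia, 2.5% hematocrit, 72 h, 37 C.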
# [9] = qHTS profiling for inhibitors of Plasmodium falciparum (HB3) proliferation (AID 743324); settings: Plasmodium falciparum HB3 blood-stage proliferation; at 28.7 µM (top of the series) unless noted
# Procedure, shortened: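 P. falciparum HB3 grown in erythrocytes (0.3% parasitemia, 2.5% hematocrit final) with compound for 72 h at 37 C, 5% CO2. Parasite DNA detected by SYBR Green after saponin/triton lysis overnight; normalized to 0.29 uM artemisinin and DMSO.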
# [10] = qHTS profiling of the MIPE4 collection as inhibitors of Plasmodium falciparum (3D7) proliferation (AID 743344; call rule not given here); settings: P. falciparum 3D7 in erythrocytes, SYBR Green DNA fluorescence, 72 h; at 28.5 µM (top of the series)
# Procedure, shortened: as §1
# [11] = qHTS profiling of the MIPE4 collection as inhibitors of Plasmodium falciparum (DD2) proliferation (AID 743345; call rule not given here); settings: P. falciparum Dd2 in erythrocytes, SYBR Green DNA, 72 h; at 28.5 µM (top of the series)
# Procedure, shortened: as §1
# [12] = qHTS profiling of the MIPE4 collection as inhibitors of Plasmodium falciparum (DD2) proliferation (Rep 2) (AID 743346; call rule not given here); settings: P. falciparum Dd2 in erythrocytes, SYBR Green DNA, 72 h; at 28.5 µM (top of the series)
# Procedure, shortened: as §1
# [13] = qHTS profiling of the MIPE4 collection as inhibitors of Plasmodium falciparum (HB3) proliferation (AID 743347; call rule not given here); settings: P. falciparum HB3 in erythrocytes, SYBR Green DNA, 72 h; at 28.5 µM (top of the series)
# Procedure, shortened: as §1
# [14] = qHTS assay to identify small molecule inhibitors of chordoma cells - UCH-2 (AID 1259356)
smiles,measurement,setting,value
O[C@@H]([C@H](O)[C@H](O)CBr)[C@H](O)CBr,Potency,[1],inactive
same,Potency,[2],inactive
OCCN1CCN(CC/C=C2/c3ccccc3Sc3ccc(Cl)cc32)CC1,max response,[3],-5.02% (inactive)
same,Potency,[1],inactive
CCC(=O)OC(OP(=O)(CCCCc1ccccc1)CC(=O)N1C[C@H](C2CCCCC2)C[C@H]1C(=O)O)C(C)C (some centres not stated),max response,[3],15.3% (inactive)
same,Potency,[1],inactive
same,Potency,[2],inactive
CCCCCCCCCCCCCCCCCC(=O)OCC(C)O (configuration not stated),max response,[3],2.45% (inactive)
same,Potency,[1],inactive
same,Potency,[2],inactive
CO,max response,[3],16% (inactive)
same,outcome,[4],inactive
same,Potency,[1],inactive
same,Potency,[2],inactive
CC(=O)OCC1=C(C(=O)O)N2C(=O)[C@@H](NC(=O)Cc3ccccc3)[C@H]2SC1,max response,[3],7.9% (inactive)
same,Potency,[1],inactive
same,Potency,[2],inactive
CO/N=C(\C(=O)N[C@@H]1C(=O)N2C(C(=O)O)=C(C[N+]3(C)CCCC3)CS[C@H]12)c1csc(N)n1,Potency,[1],inactive
same,Potency,[2],inactive
Cc1cc2nc3c(=O)[nH]c(=O)nc-3n(C[C@H](O)[C@H](O)[C@H](O)COP(=O)(O)OP(=O)(O)OC[C@H]3O[C@@H](n4cnc5c(N)ncnc54)[C@H](O)[C@@H]3O)c2cc1C,Potency,[1],inactive
same,Potency,[2],inactive
O=C1c2ccccc2C(=O)c2c1ccc(O)c2O,max response,[3],2.07% (inactive)
same,Potency,[1],inactive
same,outcome,[5],inactive
CCCCC,max response,[3],2.54% (inactive)
same,max response,[6],-0.392% (inactive)
same,outcome,[4],inactive
same,Potency,[1],inactive
same,Potency,[2],inactive
CO/N=C(/C(=O)N[C@@H]1C(=O)N2C(C(=O)O)=C(COC(N)=O)CS[C@H]12)c1ccco1,max response,[3],-11% (inactive) and 13.4% (inactive)
same,max response,[6],2.57% (inactive)
same,outcome,[4],inactive
same,Potency,[1],inactive
same,Potency,[2],inactive
C#C[C@]1(O)CC[C@@H]2[C@H]3CCC4=CC(=O)CC[C@H]4[C@H]3C(=C)C[C@@]21CC,remaining parasite growth % (stronger effect = lower value),[7],38.1%
same,"activity, percent of control",[8],51.3%
same,"remaining proliferation (% of control), lower = more inhibition",[9],25.2%
same,"parasite growth, % of DMSO control",[10],22.9%
same,"parasite growth remaining, % of DMSO control (lower = more inhibition)",[11],82.2%
same,"parasite growth, % of control (lower = inhibition)",[12],66.9%
same,"growth, % of control",[13],44.4%
same,Potency,[1],inactive
same,Potency,[2],inactive
CC[C@H]1OC(=O)[C@H](C)[C@@H](O[C@H]2C[C@@](C)(OC)[C@@H](O)[C@H](C)O2)C(C)[C@@H](O[C@@H]2O[C@H](C)C[C@H](N(C)C)[C@@H]2O)[C@](C)(OC)C[C@@H](C)C(=O)[C@H](C)[C@@H](O)[C@]1(C)O (some centres not stated),"parasite growth, % of DMSO control",[10],19.7%
same,"parasite growth remaining, % of DMSO control (lower = more inhibition)",[11],35.4%
same,"parasite growth, % of control (lower = inhibition)",[12],38.9%
same,"growth, % of control",[13],37.4%
same,Potency,[1],inactive
same,Potency,[2],inactive
Cc1nc(NS(=O)(=O)c2ccc(N)cc2)nc(C)c1Br,max response,[3],21.7% (inactive)
same,Potency,[1],inactive
same,Potency,[2],inactive
O=C(O)C1=C(CSc2nnnn2CS(=O)(=O)O)CS[C@@H]2[C@H](NC(=O)[C@H](O)c3ccccc3)C(=O)N12,max response,[3],-5.8% (inactive)
same,Potency,[1],inactive
same,Potency,[2],inactive
COc1ccc(-c2noc(CC(=O)O)c2-c2ccc(OC)cc2)cc1,max response,[3],49.9% (inactive)
same,Potency,[1],inactive
same,Potency,[2],inactive
OCC(O)CO,outcome,[4],inactive
same,Potency,[1],inactive
same,Potency,[2],inactive
CN(C)CCC=C1c2ccccc2C(C)(C)c2ccccc21,Potency,[14],inactive
C=CC[C@@H]1/C=C(\C)C[C@H](C)C[C@H](OC)[C@H]2O[C@@](O)(C(=O)C(=O)N3CCCC[C@H]3C(=O)O[C@H](/C(C)=C/[C@@H]3CC[C@@H](O)[C@H](OC)C3)[C@H](C)[C@@H](O)CC1=O)[C@H](C)C[C@@H]2OC,Potency,[14],inactive
CC/C=C\C/C=C\C/C=C\C/C=C\C/C=C\C/C=C\CCC(=O)O,max response,[3],-1.97% (inactive)
same,Potency,[1],inactive
same,Potency,[2],inactive
COc1ccc(/C=C/C(=O)OCCC(C)C)cc1,max response,[3],3.66% (inactive)
same,Potency,[1],inactive
same,Potency,[2],inactive
O=C(c1cc2ccccc2o1)N1CCN(Cc2ccccc2)CC1,max response,[3],7.29% (inactive)
same,Potency,[1],inactive
COc1ccc(C(=O)/C(Br)=C\C(=O)O)cc1,max response,[3],20.3% (inactive)
same,Potency,[1],inactive
CCCC(=O)O,max response,[3],-0.429% (inactive)
same,Potency,[1],inactive
same,Potency,[2],inactive
CN(C)CCOc1ccc(/C(=C(/CCCl)c2ccccc2)c2ccccc2)cc1,max response,[3],7.93% (inactive)
same,Potency,[1],inactive
CCOC(=O)c1c[nH]c2cc(OCC(C)C)c(OCC(C)C)cc2c1=O,max response,[3],-10.7% (inactive)
same,Potency,[1],inactive
same,Potency,[2],inactive
O=C(O)CCC/C=C\C[C@@H]1[C@@H](/C=C/[C@@H](O)COc2cccc(C(F)(F)F)c2)[C@H](O)C[C@@H]1O,max response,[3],7.42% (inactive)
same,Potency,[14],inactive
same,Potency,[2],inactive
CCOC(=O)[C@@H](N)CS,max response,[3],0.746% (inactive)
same,Potency,[2],inactive
CC1(C)C(\C=C/C=C\C=C/C=C2/N(CCCCS(=O)(=O)O)c3ccc4ccccc4c3C2(C)C)=[N+](CCCCS(=O)(=O)[O-])c2ccc3ccccc3c21,max response,[3],2.8% (inactive)
same,Potency,[14],inactive
same,Potency,[2],inactive
O=C(O)Cc1nn(Cc2ccc(Br)cc2F)c(=O)c2ccccc12,max response,[3],-4.01% (inactive)
same,Potency,[14],inactive
same,Potency,[2],inactive
